HP1b chromo inh: HTS for Inhibitors of HP1-beta Chromodomain Interactions with Methylated Histone Tails | 390,000 tested, 0.56% active | AlphaScreen HP1-beta / biotin-H3K9me3 peptide binding | AID 540317, 2011 | Potency, µM (doses to about 114 µM), hits mostly inhibitors; further: nearly all actives have a fitted effect of over 70% in size
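Compound inhibition of the preformed complex between 50 nM HP1-beta and 50 nM biotinylated H3K9me3 peptide was read by AlphaScreen. Buffer was PBS pH 7.4 with 0.01% Tween-20. Incubations ran 30 min at room temperature, with 10 ug/mL donor/acceptor beads.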
PLK1 PBD block: qHTS for Inhibitors of PLK1-PDB (polo-like kinase 1 - polo-box domain): Primary Screen. Plk1 PBD binding of FITC phosphopeptide, fluorescence polarization. Serine/threonine-protein kinase PLK1 (Homo sapiens), P53350. Potency, µM, hits mostly inhibitors. AID 720504, 2013. 360,000 tested, 2.8% active; further: series mostly up to about 57 µM; nearly all actives have a fitted effect of over 65% in size
BAZ2B inh: qHTS Assay for Inhibitors of BAZ2B | Bromodomain adjacent to zinc finger domain protein 2B (Homo sapiens), Q9UIF8 | AlphaScreen BAZ2B-H3K14Ac peptide displacement | Potency, µM (doses to about 114 µM), hits mostly inhibitors | 360,000 tested, 4.4% active | AID 504333, 2011; further: nearly all actives have a fitted effect of over 60% in size
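Compounds, titrated to a top concentration of 110 uM, were incubated 30 min at room temperature with preformed BAZ2B/acetyl-K14 H3 peptide complex (50 nM each). Proximity signal was measured by AlphaScreen after 20 min with beads.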
G9a block: qHTS Assay for Inhibitors of Histone Lysine Methyltransferase G9a. Histone-lysine N-methyltransferase EHMT2 (Homo sapiens), Q96KQ7. G9a H3K9 monomethylation, AlphaScreen, 2 h. Potency, µM (titrated, usually from 102 µM), actives largely listed as inhibitors. 350,000 tested, 8.8% active; further: nearly all actives have a fitted effect of over 75% in size
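Chemiluminescent proximity detection of H3K9 monomethylation, read after 10 min bead incubation in the dark. Reaction: 20 nM G9a, 500 nM biotin-H3K9 peptide, 20 uM SAM cofactor, 2 h, room temperature, following 15 min enzyme-compound preincubation.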
JMJD2A Tudor inh: qHTS Assay for Inhibitors of JMJD2A-Tudor Domain; AID 504339, 2011; 390,000 tested, 4.4% active; AlphaScreen JMJD2A-Tudor / H3K4me3 peptide binding; Lysine-specific demethylase 4A (Homo sapiens), O75164; Potency, µM (titrated, usually from 114 µM), most hits filed as inhibitors; further: nearly all actives have a fitted effect of over 50% in size
Sfp PPTase inh: qHTS Assay for Inhibitors of Bacillus subtilis Sfp phosphopantetheinyl transferase (PPTase) | Potency, µM, usual class: inhibitors | 310,000 tested, 3.5% active | Biochemical Sfp PPTase activity, qHTS | 4'-phosphopantetheinyl transferase ffp (Bacillus subtilis), Q9F4F7 | AID 1490, 2009;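 further: the enzyme is Sfp with the accession as filed and its product quenches rhodamine fluorescence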
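Reaction rates are the 30-min fluorescence difference (ex 525, em 598 nm) in wells containing 15 nM Sfp, 5 uM rhodamine-CoA and 12.5 uM BHQ-2-YbbR at pH 7.6 with 10 mM MgCl2.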
Numbers stand for hits; [ ] = another dose, or the depositor's remark. Hits are enriched below; roughly 12% of the tested compounds scored in any of these assays. The call rests on the fitted dose curve; in most records, active means well fitted curve in the direction sought with a large enough effect; inconclusive means small, poorly fitted or top-dose-only effect, or another doubt; inactive means no such curve, though single readings can be large; an effect the other way counts as inactive or inconclusive.

How did Cc1cccc(NC(=O)CN2C(=O)CCn3nc(-c4cccn4C)cc32)c1C do in these assays?
HP1b chromo inh: inactive; BAZ2B inh: inactive; G9a block: inactive; JMJD2A Tudor inh: inactive

What do the screens show for `C/C(=N\NC(=O)c1sccc1C)c1cccnc1`?
HP1b chromo inh: inactive; PLK1 PBD block: inactive; BAZ2B inh: inactive; G9a block: inactive; JMJD2A Tudor inh: inactive; Sfp PPTase inh: inactive

Results for O=C(c1ccc2c(c1)OCCO2)N(Cc1cccnc1)c1nc2c(Cl)cccc2s1 ?
HP1b chromo inh: inactive; BAZ2B inh: inactive; G9a block: inactive; JMJD2A Tudor inh: inactive

How did COc1cc(OC)c(NC(=O)CCCn2nc(C)c3sc4ccccc4c3c2=O)cc1Cl do in these assays?
HP1b chromo inh: inactive; BAZ2B inh: inconclusive; G9a block: 14µM; JMJD2A Tudor inh: inconclusive

Results for O=C(Nc1nonc1-c1ccc(Br)cc1)c1ccco1 ?
HP1b chromo inh: inactive; BAZ2B inh: inactive; G9a block: inactive; JMJD2A Tudor inh: inactive

What do the screens show for `CN(C(=O)CSc1nnc(-c2ccc(F)cc2)n1C)C1CCS(=O)(=O)C1` (stereo unspecified)?
HP1b chromo inh: inactive; PLK1 PBD block: inactive; JMJD2A Tudor inh: inactive

What do the screens show for `CCc1cc(C(=O)NNC(=O)CCN2CCN(c3ccccc3)CC2)sc1C`?
HP1b chromo inh: inactive; PLK1 PBD block: inactive; BAZ2B inh: inconclusive; G9a block: 40µM; JMJD2A Tudor inh: inactive; Sfp PPTase inh: inactive

What do the screens show for `Nc1ncnc2c1ncn2[C@@H]1O[C@H](C(=O)N2CCN(Cc3ccccn3)CC2)[C@@H](O)[C@H]1O`?
PLK1 PBD block: inactive

Results for CCOC(=O)C(C)(C)Oc1cccc2c1S(=O)(=O)c1ccccc1-2 ?
HP1b chromo inh: inactive; PLK1 PBD block: inactive; JMJD2A Tudor inh: inactive

How did CCOC(=O)Cn1c(=O)oc2cc(S(=O)(=O)Nc3ccccc3F)ccc21 do in these assays?
HP1b chromo inh: inactive; BAZ2B inh: inactive; G9a block: inactive; JMJD2A Tudor inh: inactive

Results for Cc1ccccc1C1CC(=O)Oc2cc(C)c(Cl)c(C)c21 (stereo unspecified) ?
G9a block: inactive; Sfp PPTase inh: inactive

Results for COc1ccc(C2c3c(ncn(CCCN4CCOCC4)c3=N)Oc3ccc4ccccc4c32)cc1OC (stereo unspecified) ?
HP1b chromo inh: inactive; PLK1 PBD block: inactive; BAZ2B inh: inactive; G9a block: inconclusive; JMJD2A Tudor inh: inconclusive; Sfp PPTase inh: inactive

How did CCCN1CNc2c(c(=O)[nH]c(=S)n2CCc2ccccn2)C1 do in these assays?
HP1b chromo inh: inactive; JMJD2A Tudor inh: inactive

Results for Cc1cc(N2CCOCC2)ccc1/C=C\[N+](=O)[O-] ?
HP1b chromo inh: inactive; PLK1 PBD block: 13µM; BAZ2B inh: inconclusive; G9a block: 6.3µM; JMJD2A Tudor inh: inactive; Sfp PPTase inh: inconclusive

What do the screens show for `CCOC(=O)c1sc2nc3c(cc2c1N)COC(C)(CC)C3` (stereo unspecified)?
HP1b chromo inh: inactive; PLK1 PBD block: inactive; BAZ2B inh: inactive; G9a block: inactive[12.7 µM]; JMJD2A Tudor inh: inactive; Sfp PPTase inh: inactive

What do the screens show for `Cc1cccc2c(N=Nc3ccccc3)c(O)[nH]c12`?
HP1b chromo inh: inactive; PLK1 PBD block: inactive; BAZ2B inh: inactive; G9a block: 40µM; JMJD2A Tudor inh: inactive; Sfp PPTase inh: inactive

Results for Cc1cccc(CN2C(=O)CCSc3ccc(Cl)cc32)c1 ?
HP1b chromo inh: inactive; PLK1 PBD block: 27µM; BAZ2B inh: inactive; G9a block: inactive; JMJD2A Tudor inh: inactive[11.4 µM]; Sfp PPTase inh: inactive

How did COc1ccc(-c2nnc3sc(CCN4C(=O)c5ccccc5C4=O)nn23)cc1 do in these assays?
HP1b chromo inh: inactive; PLK1 PBD block: inactive; BAZ2B inh: inactive; G9a block: 45µM; JMJD2A Tudor inh: inactive; Sfp PPTase inh: inactive

Results for Fc1ccc(-c2ccc(CNCCSc3nnnn3-c3ccccc3)o2)cc1 ?
HP1b chromo inh: inactive; BAZ2B inh: 35µM; G9a block: 13µM; JMJD2A Tudor inh: inconclusive

Results for CCC(C(=O)Nc1ccccc1C(=O)OC)n1c(C)c2cnn(-c3ccccc3)c(=O)c2c1C (stereo unspecified) ?
HP1b chromo inh: inactive; BAZ2B inh: inactive; G9a block: inactive; JMJD2A Tudor inh: inconclusive

Results for CC(C)c1nnc(NC(=O)c2nc(S(=O)(=O)Cc3ccccc3F)ncc2Cl)s1 ?
HP1b chromo inh: inactive; PLK1 PBD block: inactive; BAZ2B inh: inconclusive; G9a block: 20µM; JMJD2A Tudor inh: inactive; Sfp PPTase inh: inactive

What do the screens show for `Cc1ccc(C)c(N2CCN(CCCNC(=O)c3cnn(-c4ccccc4Cl)c3C3CCN(C(=O)OC(C)(C)C)CC3)CC2)c1`?
HP1b chromo inh: inactive; BAZ2B inh: inactive; G9a block: inconclusive; JMJD2A Tudor inh: inconclusive

Results for CC(=O)NC1=NN(C(C)=O)C2(S1)C(=O)N(C(C)=O)c1ccc(C)cc12 (stereo unspecified) ?
HP1b chromo inh: inactive; PLK1 PBD block: 27µM; BAZ2B inh: inactive; G9a block: inactive; JMJD2A Tudor inh: inconclusive; Sfp PPTase inh: inactive

Results for COc1ccc(NCC(=O)N/N=C/C=C/c2ccccc2[N+](=O)[O-])cc1 ?
HP1b chromo inh: inactive; PLK1 PBD block: inactive; BAZ2B inh: 39.8µM; G9a block: 11.2µM; JMJD2A Tudor inh: 79.4µM; Sfp PPTase inh: inactive

How did CCn1c(C)nc2cc(C(=O)N/N=C/c3ccc(O)c(O)c3O)ccc21 do in these assays?
HP1b chromo inh: 8.9µM; PLK1 PBD block: 8.4µM; BAZ2B inh: 11µM; G9a block: 2µM; JMJD2A Tudor inh: 6.3µM; Sfp PPTase inh: 2.2µM

What do the screens show for `O=C(COC(=O)c1cccc2ccccc12)Nc1ncc(C(F)(F)F)cc1Cl`?
HP1b chromo inh: inactive; PLK1 PBD block: inactive; BAZ2B inh: inactive; G9a block: inconclusive; JMJD2A Tudor inh: inactive; Sfp PPTase inh: inactive

What do the screens show for `CC(=O)NCc1ccc(C(=O)CN2C(=O)NC3(CCCCC3C)C2=O)s1` (stereo unspecified)?
HP1b chromo inh: inactive; PLK1 PBD block: inactive; BAZ2B inh: inactive; G9a block: inactive; JMJD2A Tudor inh: inactive

Results for COCCSc1ccccc1C(=O)N1CCOCC1 ?
HP1b chromo inh: inactive; PLK1 PBD block: inconclusive; BAZ2B inh: inactive; G9a block: inconclusive; JMJD2A Tudor inh: inactive; Sfp PPTase inh: 79.4µM

What do the screens show for `CCN(C(=O)COC(=O)c1nc(Cl)ccc1Cl)C1CCS(=O)(=O)C1` (stereo unspecified)?
HP1b chromo inh: inactive; PLK1 PBD block: inactive; BAZ2B inh: inactive; G9a block: 1.4µM; JMJD2A Tudor inh: inactive

Source: PubChem
